Only some compounds are listed: those with a hit (about 5.3% of all), similar ones and a draw of the others.
JMJD2E inh: qHTS Assay for Inhibitors of Human Jumonji Domain Containing 2E (JMJD2E) | Lysine-specific demethylase 4E (Homo sapiens), B2RXH2 | AID 2147, 2009 | Potency, µM (top dose mostly 57.1 µM), actives largely listed as inhibitors | hit rate 1.6% among 230,000 | JMJD2E catalytic domain, FDH-coupled NADH fluorescence (FDH is formaldehyde dehydrogenase); note: nearly all actives have a fitted effect of over 50% in size
Target sequence (B2RXH2 1-337 limits assumed): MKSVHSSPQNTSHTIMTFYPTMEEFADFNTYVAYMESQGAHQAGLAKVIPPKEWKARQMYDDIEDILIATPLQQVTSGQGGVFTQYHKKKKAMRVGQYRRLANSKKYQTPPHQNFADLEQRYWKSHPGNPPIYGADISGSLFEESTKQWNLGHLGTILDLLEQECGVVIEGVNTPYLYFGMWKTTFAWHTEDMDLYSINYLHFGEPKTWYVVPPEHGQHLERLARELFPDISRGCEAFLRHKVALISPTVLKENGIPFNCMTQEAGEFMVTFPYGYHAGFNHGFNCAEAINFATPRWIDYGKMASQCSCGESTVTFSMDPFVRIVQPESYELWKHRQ
Tau ThT inhib: qHTS for Inhibitors of Tau Fibril Formation, Thioflavin T Binding | Microtubule-associated protein tau (Homo sapiens), P10636 | recombinant tau K18 P301L, heparin-induced fibrillization, ThT fluorescence | Potency, µM (series often up to 57.4 µM), hits mostly inhibitors | hit rate 2.1% among 270,000 | AID 1460, 2008; note: nearly all actives have a fitted effect of over 55% in size
Target sequence (P10636 561-689 P618L limits assumed): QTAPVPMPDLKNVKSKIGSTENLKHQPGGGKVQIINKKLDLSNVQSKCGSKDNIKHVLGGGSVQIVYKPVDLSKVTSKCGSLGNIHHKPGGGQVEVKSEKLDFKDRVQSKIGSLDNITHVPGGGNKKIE
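Heparin-induced fibrillization of the P301L-mutant K18 repeat-domain fragment of human tau was followed by ThT binding in quantitative high-throughput format.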
Sfp inh: qHTS Assay for Inhibitors of Bacillus subtilis Sfp phosphopantetheinyl transferase (PPTase); 4'-phosphopantetheinyl transferase ffp (Bacillus subtilis), Q9F4F7; Biochemical Sfp PPTase activity, qHTS; Potency, µM, most hits filed as inhibitors; hit rate 3.5% among 310,000; AID 1490, 2009;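 note: the enzyme is Sfp with the accession as filed and its product quenches rhodamine fluorescence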
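Compounds were incubated with enzyme (final 15 nM) for 15 min at room temperature before substrate addition started the reaction. Fluorescence at 525 nm excitation, 598 nm emission was recorded immediately and after 30 minutes.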
Tau fluor cs: Counterscreen qHTS for Inhibitors of Tau Fibril Formation, Fluorescence Polarization. tau K18 P301L (four-repeat tau fragment) Alexa594 fluorescence, heparin fibrillization. Potency, µM (doses to about 57.7 µM). hit rate 0.93% among 280,000. AID 1463, 2008; note: nearly all actives have a fitted effect of over 55% in size
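Human K18 P301L tau (15 uM unlabeled plus 0.24 uM Alexa 594-labeled, final) in 100 mM sodium acetate pH 7 was mixed with compound and 20 uM heparin and incubated 6 hr at 37 C.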
Tau FP inhib: qHTS for Inhibitors of Tau Fibril Formation, Fluorescence Polarization. K18 P301L tau heparin fibrillization, Alexa594 FP, 6 h. Potency, µM (doses to about 57.7 µM), hits mostly inhibitors. hit rate 0.39% among 280,000. AID 1468, 2008; note: nearly all actives have a fitted effect of over 55% in size
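Compound effects on tau fibrillization are measured by Alexa 594 fluorescence polarization (ex 555, em 632 nm). K18 P301L tau is used at 15 uM with 0.24 uM labeled tracer, and 20 uM heparin induces aggregation over 6 hr at 37 C.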
FBPA coupling cs: qHTS Assay for Inhibitors of Fructose-1,6-bisphosphate Aldolase from Giardia Lamblia: Coupling assay counterscreen | coupling enzyme system counterscreen, AmpLite Red fluorescence | activity change, negative = inhibition, % at 58.2 µM, hits read low | hit rate 0.67% among 290,000 | AID 2472, 2010; in the data active = activity change below about -30%
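Compounds tested against the coupling enzymes alone at 57.5 uM final; readout was AmpLite Red fluorescence (525/598 nm) after 20 min at RT.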
Numbers stand for hits; i = inactive; ? = inconclusive; nt = no result given; ! = a repeat was not active; [ ] = another dose, or the depositor's remark. Unless noted, calls come from the whole dose curve; as a rule, active = well fitted curve in the direction sought with a large enough effect; inconclusive = small, poorly fitted or top-dose-only effect, or another doubt; inactive = no such curve, though single readings can be large; an effect the other way counts as inactive or inconclusive.

SMILES	JMJD2E inh	Tau ThT inhib	Sfp inh	Tau fluor cs	Tau FP inhib	FBPA coupling cs
CC[C@H](NC(=O)[C@H](CCC(=O)O)NC(=O)[C@H](CCC(=O)O)NC(=O)[C@H](CC(=O)O[S+](=O)([O-])c1cccc2c(NCCN)cccc12)NC(=O)[C@H](CCC(=O)O)NC(=O)[C@H](CC(=O)O)NC(C)=O)C(=O)ON[C@@H](C)C(=O)N[C@@H](CO)C(=O)N[C@@H](CCCCNC(=O)c1ccc(N=Nc2ccc(N(C)C)cc2)cc1)C(N)=O	nt	nt	i	nt	nt	i
Cc1cccc(-n2ncc3c(NNC(=O)c4ccccc4Cl)ncnc32)c1	nt	?	nt	i	?	nt
COC(=O)NC(CC(C)=O)c1ccc2c(c1)OCO2 (centres undefined)	nt	i[11.5 µM]	?	i[11.6 µM]	i[11.6 µM]	i
CCOc1ccccc1-c1nnc2n1N=C(c1ccc(OC)cc1)CS2	nt	nt	i	nt	nt	i
CCCCn1c(O)c(/C=C/C=C/C=Nc2ccccc2)sc1=S	i	3.2µM	i	i	?	i
CCOC(=O)C/C(C)=N\Nc1nc(-c2ccccc2)cs1	i	14µM	?	?	?	i
O=C(O)C1Sc2[nH]c(=O)sc2C2c3cc(Br)ccc3OC(=O)C12 (centres undefined)	i	nt	?	i	i	i
Oc1c(Br)cc(C=Nc2ccc3nc(-c4ccccc4)[nH]c3c2)c(O)c1Br	i	4.47µM	56.2µM	4.47µM[quencher]	?	i
CCOC(=O)c1[nH]c(C)c(CCC(=O)Nc2cc(Cl)ccc2C)c1C	nt	i	nt	i	i	nt
C/C(Cn1nnc([N+](=O)[O-])n1)=N\NC(=O)c1ccc(O)cc1	i	nt	i	i	i	i
COc1ccc(CCNCC(O)c2ccccc2)cc1 (centres undefined)	7.94µM	i	i	i	i	i
O=c1[nH]sc2ccccc12	?	11µM	5µM	i	25µM	i
Cc1cc(C)c(S(=O)(=O)ON2C(=O)c3ccccc3C2=O)cc1C	?	?	20µM	i	?	i
COc1ccc(S(=O)(=O)Nc2ccc3oc4c(c3c2)C(=O)CC(C)(C)C4)cc1	nt	i	nt	i	i	nt
O=C(O)/C=C/C(=O)Nc1ccc(Oc2ncnc3cc(Cl)ccc23)nc1	i	i	79.4µM	i	i	i
CCOC(=O)c1ccc(NC(=O)c2cccc(S(=O)(=O)N3c4ccccc4CC3C)c2)s1 (centres undefined)	?	i	i	?	8.9µM	i
CCOC(=O)N1CCC(Nc2c(Nc3cccc(CC)c3)c(=O)c2=O)CC1	?	?	i	14.1µM[quencher]	?	i
COc1cccc(N2CCN(c3ccc4nnc(CCC(=O)O)n4n3)CC2)c1	nt	i	nt	i	i	nt
OC[C@@H]1[C@@H](c2ccc(Cl)cc2)C(c2ccc(F)cc2)=NN1c1ccccc1	nt	i	i	25µM[quencher]	i	i
CCOC(=O)C1CCN(c2nc(N)c3c(N)nc(SCC(=O)O)cc3c2C#N)CC1	?	?	6.31µM	i	?	-32.5
Cc1cc2cc(C(c3nnnn3Cc3ccco3)N3CCCCC3)c(=O)[nH]c2cc1C (centres undefined)	i	?	40µM	i	i	i
Cc1nc2ccn(Cc3ccccc3)c(=O)c2cc1C(=O)Nc1ccc(F)cc1Cl	nt	i	nt	i	i	nt
Cc1cc2ncn(/N=C/c3ccc([N+](=O)[O-])s3)c2cc1C	?	?	i	?	i	i
O=[N+]([O-])c1cc(/C=N/O)ccc1N1CCCC1	i	?	i	i	i	i
COc1ccc(NC(=O)c2c(NCc3cccs3)sc3c2CCCC3)cc1	nt	?	nt	?	i	nt
SMILES	JMJD2E inh	Tau ThT inhib	Sfp inh	Tau fluor cs	Tau FP inhib	FBPA coupling cs
CCN(CC)S(=O)(=O)c1ccc(/C=C/C(=O)OCC(=O)Nc2ccc(S(N)(=O)=O)cc2)cc1	i	i	?	i	i	-46
COc1ccc([N+](=O)[O-])cc1NC(=O)CSc1nc(C)cc(C)n1	i	i	22.4µM	i	i	i
O=C(N(c1ccccc1)c1ccccc1)N(c1ccccc1)c1ccccc1	i	i	i	i	i	i
Cc1cc(O)c(/C=N/OCc2ccc(Cl)cc2Cl)c(=O)o1	i	i	i	i	i	i
Cc1ccc(-c2n[nH]c(=S)n2/N=C/c2ccc(C)o2)cc1	i	i	71µM	i	i	i
Cc1ccc(-c2nn3c(=O)cc(CN4CCN(C(=O)c5ccc(C(C)(C)C)cc5)CC4)nc3s2)cc1	nt	?	nt	i	i	nt
COc1cc(/C=C2\SC(=O)N(c3ccccc3Cl)C2=O)cc([N+](=O)[O-])c1O	i	4µM	i	16µM[quencher]	i	i
Cc1ccc(-c2cc(-c3ccc4c(c3)OCO4)c(C#N)c(N)n2)o1	?	?	10µM	?	i	i
Cc1cc(C)c2nc(NNC(=O)c3ccc(S(=O)(=O)N4CCCCC4)cc3)sc2c1	?	22.4µM	?	?	?	i
COc1ccc(/C=C2\SC(=O)N(CC(=O)Nc3ccc(F)cc3)C2=O)cc1O	nt	nt	i	nt	nt	i
COc1ccc(OC)c(NC(=O)C2=C(C)C(=O)OC23CCCCCC3)c1	nt	i	nt	i	i	nt
COc1ccc2nc3c(cc2c1)Cc1ccccc1-3	?	?	i	?	i	i
Cc1cccc(N=Cc2c(O)cc(C)oc2=O)c1	?	i	i	i	i	i
COc1cccc(-n2c(SCc3cc(=O)oc4cc(O)c(O)cc34)nc3ccccc3c2=O)c1	13µM	25µM	i	14µM[quencher]	?	i
Nn1cnnc1N/N=C/c1cc(Br)cc(Br)c1O	?	14.1µM	i	?	i	i
CCOC(=O)Cc1c(C)[nH]c(=S)[nH]c1=O	i	i	79.4µM	i	i	i
CNC(=O)c1sc2nc(-c3ccc(OC)cc3)cn2c1C	?	i	i	i	i	i
Cc1nnc(C)c2c(C)n(C(C)c3ccccc3)c(C)c12 (centres undefined)	?	i	?	i	i	-33
COc1ccc(N=C2O/C(=C/c3sc(=S)n(CC4CCCO4)c3O)N=C2C#N)cc1 (centres undefined)	i	10µM	2.82µM	12.6µM[quencher]	i	i
CCOc1ccccc1NC(=O)C(NS(=O)(=O)c1ccc2c(c1)CCC(=O)N2)c1ccccc1 (centres undefined)	nt	i	nt	i	i	nt
CN1/C(=C\C(=O)Nc2ccc(F)cc2)C(C)(C)c2ccccc21	?	?	i	10µM[quencher]	i	i
COc1cccc(-c2coc3ccc(Br)cc3c2=O)c1	i	?	i	i	i	i
Clc1ccc(-c2csc(N/N=C/c3cccnc3)n2)c(Cl)c1	i	?	?	?	?	i
O=c1[nH]c2cc3c(cc2cc1C(c1nnnn1Cc1ccccc1)N1CCCCCC1)OCCO3 (centres undefined)	?	?	i	i	i	i
COc1cc(-c2nc3sccn3c2Nc2c(C)cccc2C)ccc1O	nt	15.8µM	nt	?	22.4µM	nt
CC(=O)c1cccc(OCc2cc(C(=O)N(C)Cc3ccc(C)o3)no2)c1	nt	nt	25µM	nt	nt	i
